# Screens as filed in PubChem BioAssay.
# KCNQ2 inh: rat KCNQ2 potassium channel inhibitors, primary screen, cell-based, CHO-K1, FluxOR thallium flux, B-score; AID 2156, 2009; B-score at 10 µM; 20 min; stronger effect = lower value; hit rate 1.1% among 310,000;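 active = fluorescence ratio B-score at most minus 3 library SDs, with starting brightness B-score within 2 library SDs, cut at about -5.5 in these data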
# KCNQ2 pot: potentiators of rat KCNQ2 potassium channel | CHO-K1 KCNQ2, FluxOR thallium flux fluorescence; stronger effect = higher value | B-score at 10 µM | hit rate 0.54% among 310,000;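 active = fluorescence ratio B-score at least 3 SD of library B-scores, with initial fluorescence B-score within 3 of them, cut at about 5.3 in these data; same plate scores as AID 2156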;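 also: B-score of peak minus minimum over baseline fluorescence ratio after K+ and Tl+ stimulus; positive B-score means potentiation of KCNQ2 with more thallium influx and brighter signal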
# Kir21 confirm: mouse Kir2.1 channel blockers, retest, confirmation, cell-based, FluxOR thallium flux, duplicate. shares compounds with KCNQ2 pot. Kir2.1-expressing cells, FluxOR thallium flux fluorescence; stronger effect = lower value. Tl flux remaining, % of negative control (stronger effect = lower value), % at 10 µM. hit rate 41% among 2,300. AID 2032, 2009;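 active = Primary-screen hit whose thallium flux fell at least 3 control SD below untreated wells in both duplicates, with normal baseline fluorescence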;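 also: 0% = blank wells without stimulus and 100% = stimulated no-compound controls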
# HEK293 ctr: parental HEK293 activity in Kir2.1 inhibitor counter-screen; shares compounds with KCNQ2 pot; parental HEK293 cells, FluxOR thallium flux fluorescence; 0% = unstimulated blank wells; FluxOR signal as % of negative control (100 = no effect), % at 10 µM; hit rate 19% among 2,300; AID 2105;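 active = dye signal at least 3 control SD above or below untreated wells in both duplicates, raw fluorescence within 3, either direction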;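 also: percent is based on the flux ratio of peak minus minimum fluorescence over baseline F0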
# CHO-K1 ctr: nonspecific thallium flux increase in parental CHO-K1, confirmation, counter-screen for KCNQ2 potentiator project, cell-based, FluxOR thallium flux, duplicate; shares compounds with KCNQ2 pot; parental CHO-K1 cells, FluxOR thallium flux fluorescence; zero = vehicle mean+3SD, 100% = vehicle-minus-blank window; activity increase over 3SD of controls, % at 10 µM; hit rate 43% among 1,200; AID 2282, 2010;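 active = signal rise of at least 3 SD above the untreated control mean, in both duplicate wells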;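 also: counter screen of KCNQ2 potentiator hits so any rise reflects channel-independent effects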
# KCNQ1 pot spec: human KCNQ1 channel potentiation off-target, confirmation, selectivity assay for KCNQ2 potentiator project, cell-based, CHO, FluxOR thallium flux. shares compounds with KCNQ2 pot. CHO KCNQ1 stable, FluxOR thallium flux fluorescence; beyond 3SD, as % of vehicle-control signal. activation over 3SD threshold, % at 10 µM. hit rate 28% among 1,200. AID 2283, 2010;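 active = fluorescence ratio rise of at least 3 SD of vehicle wells above their mean, in both replicate wells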;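 also: 0% = vehicle mean plus 3 SD and 100% = vehicle minus unstimulated blank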
# Target sequence (P51787 whole entry, looked up): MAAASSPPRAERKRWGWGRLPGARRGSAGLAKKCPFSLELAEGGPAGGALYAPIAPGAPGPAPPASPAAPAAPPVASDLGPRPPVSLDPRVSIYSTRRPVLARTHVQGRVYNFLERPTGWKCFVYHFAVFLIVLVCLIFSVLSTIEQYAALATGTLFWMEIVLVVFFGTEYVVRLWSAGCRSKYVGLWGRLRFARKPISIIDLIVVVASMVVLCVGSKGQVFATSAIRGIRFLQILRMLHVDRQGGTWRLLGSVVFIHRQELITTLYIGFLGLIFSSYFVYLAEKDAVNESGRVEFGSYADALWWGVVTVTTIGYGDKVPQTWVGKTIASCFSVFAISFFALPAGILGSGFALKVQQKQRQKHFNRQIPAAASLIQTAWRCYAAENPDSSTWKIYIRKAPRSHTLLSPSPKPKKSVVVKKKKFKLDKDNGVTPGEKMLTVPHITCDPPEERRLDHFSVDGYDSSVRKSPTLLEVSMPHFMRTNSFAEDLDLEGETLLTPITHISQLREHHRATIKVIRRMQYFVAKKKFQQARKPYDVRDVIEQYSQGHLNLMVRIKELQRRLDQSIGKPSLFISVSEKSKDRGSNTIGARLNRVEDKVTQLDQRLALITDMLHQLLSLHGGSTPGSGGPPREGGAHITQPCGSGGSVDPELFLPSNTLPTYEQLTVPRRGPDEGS
# KCNQ2 pot conf: rat KCNQ2 channel potentiators, confirmation, cell-based, CHO, FluxOR thallium flux, duplicate; AID 2287, 2010; potentiation, less the hit threshold, % at 10 µM; CHO-KCNQ2 cells, FluxOR thallium flux fluorescence; shares compounds with KCNQ2 pot; hit rate 68% among 1,200;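 active = fluorescence ratio rising 3 SD or more over the vehicle control mean in both replicates, plus primary screen hit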;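 also: peak minus minimum thallium fluorescence divided by baseline after K/Tl stimulus; 0% = vehicle mean plus 3 SD and 100% = vehicle minus unstimulated blank difference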
# Kir21 spec: mouse Kir2.1 channel activation off-target, confirmation, selectivity assay for KCNQ2 potentiator project, cell-based, HEK293, FluxOR thallium flux | hit rate 2% among 1,200 | HEK293 Kir2.1, FluxOR thallium flux fluorescence | shares compounds with KCNQ2 pot | activity over 3SD threshold, % at 10 µM | AID 2345, 2010;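 active = fluorescence ratio rise of at least 3 SD above the vehicle-control mean, seen in both replicates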;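 also: 0% = vehicle mean plus 3 SD and 100% = vehicle minus no-stimulus blank window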
# KCNQ2 W236L pot: potentiators of retigabine-insensitive KCNQ2 W236L, mechanism study for KCNQ2 potentiator project, cell-based, rat KCNQ2 W236L, CHO, automated patch clamp | shares compounds with KCNQ2 pot | automated patch clamp current | current increase over 3SD of negative controls (%), stronger effect = higher value, % at 25 µM | hit rate 10% among 940 | AID 2558, 2010;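 active = current increase at least 3 SD of the untreated controls above them in both duplicate recordings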
# * = called active by the depositor; i = inactive; nt = no result shown. Only some compounds are listed: those with a hit (about 1.6% of all), similar ones and a draw of the others.
SMILES,KCNQ2 inh,KCNQ2 pot,Kir21 confirm,HEK293 ctr,others
Cc1cc(C)cc(C(=O)N2CCC3(CC2)NCCc2[nH]cnc23)c1,i,0.55,nt,nt,
CC(C)C(=O)NC(=S)N(Cc1ccccc1)Cc1ccccc1,i,nt,nt,nt,
COCC(=O)Nc1ccc(C)c(Cl)c1,i,2.1,nt,nt,
CCOCCCNC(=O)CN(c1cc([N+](=O)[O-])ccc1OC)S(C)(=O)=O,i,0.3,nt,nt,
CCOc1ccccc1NC(=O)NC1(C(=O)N2CCN3CCCC3C2)CCCCC1 (configuration not stated),i,21*,i,i,CHO-K1 ctr=-20;KCNQ1 pot spec=-13;KCNQ2 pot conf=-22;Kir21 spec=-39
Cc1cc(C)c(C(=O)C2OC(=O)C(C)(C)C(=O)C2(C)C)c(C)c1 (configuration not stated),i,10*,i,i,CHO-K1 ctr=6.5*;KCNQ1 pot spec=-16;KCNQ2 pot conf=2.7*;Kir21 spec=-40;KCNQ2 W236L pot=i
CC(C)Oc1ccc(C(=O)Nc2nnc(C3=COCCO3)o2)cc1,i,5.3*,i,i,CHO-K1 ctr=91*;KCNQ1 pot spec=-7;KCNQ2 pot conf=-2;Kir21 spec=-33;KCNQ2 W236L pot=i
COC(=O)c1sc(NC(=S)NC(=O)c2ccc(F)cc2)nc1C,i,2.3,nt,nt,
CCOC(=O)C(NC(=O)c1ccccc1)=C1C=C(C)OC(C)=C1,i,6.8*,i,i,CHO-K1 ctr=1.7*;KCNQ1 pot spec=-7;KCNQ2 pot conf=8.7*;Kir21 spec=-32;KCNQ2 W236L pot=i
O=C(/C=C/c1cccs1)NCc1ccc2c(c1)OCO2,i,8.6*,i,i,CHO-K1 ctr=12*;KCNQ1 pot spec=-11;KCNQ2 pot conf=1.0*;Kir21 spec=-40;KCNQ2 W236L pot=i
Cc1ccc(CN2CCN(/N=C/c3cccs3)CC2)cc1,i,1.5,nt,nt,
COc1ccc(CN2CC(C(=O)NCCCN3CCCC(C)C3)CC2=O)cc1 (configuration not stated),i,0.94,nt,nt,
O=C(NC(=S)Nc1nc2c(s1)CCCC2)c1ccccc1,i,3.9,nt,nt,
O=C1NC(=O)/C(=C\c2ccc(OCc3ccccc3)cc2)S1,i,8*,i,i,CHO-K1 ctr=-9;KCNQ1 pot spec=-32;KCNQ2 pot conf=-13;Kir21 spec=-36
COC(=O)c1sc(NC(=O)c2ccc(Cn3cc(Cl)cn3)o2)c(C#N)c1C,i,0.21,nt,nt,
Cc1ccc(C(=O)O/N=C2\CC3CCC2(C)C3(C)C)cc1 (configuration not stated),i,nt,nt,nt,
O=C(c1ccc(Cl)cc1)N1CCc2c([nH]c3ccccc23)C1C(F)(F)F (configuration not stated),i,8*,i,i,CHO-K1 ctr=16*;KCNQ1 pot spec=-10;KCNQ2 pot conf=2.7*;Kir21 spec=-24;KCNQ2 W236L pot=i
CCOc1ccc(N(C(=O)CNS(=O)(=O)c2ccccc2)C(CC)C(=O)NCc2ccco2)cc1 (configuration not stated),i,1.5,nt,nt,
COCCCN(C(=S)Nc1cc(Cl)cc(Cl)c1)C(C)c1ccncc1 (configuration not stated),i,0.36,nt,nt,
COc1ccc(C(=O)N2CCCC(C(=O)O)C2)c2ccccc12 (configuration not stated),i,nt,nt,nt,
Cc1ccc(N2CC(C(=O)Nc3ccc(C)c(S(=O)(=O)N(C)C)c3)CC2=O)cc1 (configuration not stated),i,0.74,nt,nt,
Cn1c2ccccc2c2c(C(=O)O)cn(C3CCCC3)c(=O)c21,i,nt,nt,nt,
Cc1cc(Cl)cc(C)c1OCCOCCNCc1ccccc1,i,nt,14%*,i,
CNC(=O)COC(=O)c1ccc(Cl)c(S(N)(=O)=O)c1,i,0.04,nt,nt,
Cc1ccc(C(C)NC(=S)NC2CCCCC2)c(C)c1 (configuration not stated),i,7.3*,nt,nt,CHO-K1 ctr=70*;KCNQ1 pot spec=-6;KCNQ2 pot conf=-2;Kir21 spec=-55;KCNQ2 W236L pot=8.5%*
SMILES,KCNQ2 inh,KCNQ2 pot,Kir21 confirm,HEK293 ctr,others
N#C/C(=C\c1cccc(O)c1)C(=O)N1CCCCC1,i,nt,nt,nt,
Nc1nn(S(=O)(=O)c2cccc3nsnc23)cc1-c1ccc(Br)cc1,i,8*,i,i,CHO-K1 ctr=-12;KCNQ1 pot spec=8.4*;KCNQ2 pot conf=-17;Kir21 spec=-37
Cc1cc(C)n(C(C)CC(=O)Nc2ccc(-c3ccno3)cc2)n1 (configuration not stated),i,0.65,nt,nt,
CCc1nc(N2CCCCC2C(=O)O)c2oc3ccccc3c2n1 (configuration not stated),i,1.4,nt,nt,
Cc1ccc(C(O)(CCN2CCCCC2)c2ccccc2)cc1 (configuration not stated),i,nt,nt,nt,
Cc1cc(C)c2cc(C#N)c(SCC(=O)Nc3cc(C)on3)nc2c1,i,nt,nt,nt,
Cc1ccc(CC(=O)NCC2CCCCC2)cc1,i,7.5*,i,i,CHO-K1 ctr=47*;KCNQ1 pot spec=-26;KCNQ2 pot conf=-11;Kir21 spec=-23
COCCCNC(=O)C1CCN(C(=O)c2oc3cc4sc(N(C)C)nc4cc3c2C)CC1,i,0.69,nt,nt,
CCC(=O)N1N=C(c2ccc(Cl)cc2)CC1c1ccco1 (configuration not stated),i,nt,nt,nt,
C=CCSc1nc2sc3c(c2c(=O)n1CC)CCc1ccccc1-3,i,5.7*,i,194%*,CHO-K1 ctr=-1;KCNQ1 pot spec=-16;KCNQ2 pot conf=18*;Kir21 spec=-31;KCNQ2 W236L pot=6.7%*
CCN1CCN(CCCNC(=O)c2ccc(/C=C3/Sc4ccccc4N(Cc4ccccc4F)C3=O)cc2)CC1,i,nt,nt,nt,
O=C(Nc1ccc(F)cc1F)C1CCN(S(=O)(=O)c2cccnc2)CC1,i,1.4,nt,nt,
CC1=NN(c2ccc(C)cc2)C(=O)/C1=C\C=C\c1ccccc1,i,nt,nt,nt,
O=C(NC(=S)Nc1ccc(Cl)cc1)c1cncc(Br)c1,i,2.9,nt,nt,
CCOC(=O)c1c(NC(=O)C(NCCN(C)C)c2ccccc2)sc2c1CCCC2 (configuration not stated),i,nt,42%*,i,
COc1ccccc1CNc1ncc(-c2ccc(F)cc2)n1C,i,0.13,nt,nt,
